Compounds without any hit were thinned out: in the full panel of roughly 79,000, 15% have a hit. A number with no mark means an inactive call. Activity calls are given as the source filed them. Rule as the data show it: active = growth inhibition above about 70%; inactive = the rest.
Test: NCI Yeast Anticancer Drug Screen. Data for the wt1 strain (AID 149);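 also: 0% = growth of vehicle-treated wt1 cultures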
Conditions: S. cerevisiae wt1 strain (SPY 50644) growth inhibition, stronger effect = higher value
Description: Growth inhibition of yeast strains with defined genetic alterations is measured as a screen for potential anti-cancer activity. Selected strains with alterations in DNA damage repair or cell cycle control were exposed to compounds and growth inhibition was measured relative to vehicle treated controls. The strain used in this assay is wt1

Row | Structure (SMILES) | growth inhibition (at 1.2 µM) [%] | growth inhibition (at 3.7 µM) [%] | growth inhibition (at 11.0 µM) | growth inhibition (at 33.0 µM) | growth inhibition (at 100.0 µM)
1 | O=C1NC(c2c(Cl)cccc2Cl)Nc2ccccc21 (stereo not given) | -25 | -26 | -22% | 52% | 91% (active)
2 | Cc1ccc(N=Nc2ccc(O)c(C)c2)cc1 | 5 | -2 | 92% (active) | 98% (active) | 85% (active)
3 | Cc1c(-c2ccccc2)[nH]c2ccccc12 | -21 | -12 | -23% | 92% (active) | 98% (active)
4 | Clc1nc(C(Cl)Cl)nc2sc3c(c12)CCCC3 | 2 | 4 | 5% | 21% | 56%
5 | CCCCCCCCCCCCCCCCNC(=O)/C(=C\c1ccc(Cl)c(Cl)c1)NC(=O)c1ccccc1 | -41 | -2 | -4% | -6% | 9%
6 | O=C(Nc1ccc2c(c1)Cc1c-2ccc([N+](=O)[O-])c1F)C(F)(F)F | 2 | 3 | 7% | 4% | 3%
7 | COC(=O)c1n[nH]c(C)c1N=NN(C)CCC#N | -6 | -5 | 97% (active) | 99% (active) | 99% (active)
8 | N#C/C(=C1C=C/C(=N/O)c2ccccc2/1)c1ccccc1 | -3 | -4 | -6% | 53% | 56%

Reference: PubChem BioAssay (NCI)
